The nature of assay [1]: qHTS Screen of the MIPE 4.0 Collection Against Ewings Sarcoma (TC32) (AID 1259256). Further: nearly all actives have a fitted effect of over 45% in size. Further: potency means the concentration at half of the fitted maximal effect. A digest of the protocol: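 CellTiter-Glo luminescence after 48 h compound exposure (titration) gave viability; percent activity used DMSO-treated cells as no inhibition and medium-only wells as full inhibition. Cells grown in RPMI/5% FBS, dosed 4 h post-seeding.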
On the technique in general: Quantitative high-throughput screening tests each substance at several concentrations.

A short description of assay [2]: qHTS assay to identify small molecule inhibitors of chordoma cells - UCH-1 (AID 1259355). Further: nearly all actives have a fitted effect of over 55% in size. An outline of the steps: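 Seed 800 cells per well; incubate overnight at 37 C, 5% CO2. Add test compounds (15 concentrations), then the auranofin–topoisomerase-agent combination. Incubate 48hr, add CellTiter-Glo, wait 30min, read luminescence.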
The nature of assay [3]: qHTS assay to identify small molecule inhibitors of chordoma cells - UCH-2 (AID 1259356). Further: series mostly up to about 46 µM.
Assay [4] can be described thus: P-glycoprotein substrates identified in KB-8-5-11 adenocarcinoma cell line, qHTS therapeutic library screen (AID 1346987). Further: nearly all actives have a fitted effect of over 65% in size. An outline of the steps: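 KB-8-5-11, a colchicine-selected P-gp-overexpressing KB-3-1 subline, was grown without colchicine for the assay. Cells were seeded at 500 cells/well, dosed in concentration-response and incubated 72 h at 37 degree C, 5% CO2. Viability was read by CellTiter-Glo luminescence.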

Assay [5] in a line: Natriuretic polypeptide receptor (hNpr1) antagonism - Pilot counterscreen GloSensor control cell line (AID 1347045; calls by dose curve; further: series mostly up to about 38 µM). An outline of the steps: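 HEK293 cGMP GloSensor cells preloaded 2 h with 2% GloSensor reagent, then compound 30 min before baseline luminescence read. Stimulated with 50 uM sodium nitroprusside, 20 min at room temperature, then read again; counterscreen for Npr1 antagonism.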
Background: The purpose of a counterscreen is to sort out artefacts and off-target activity.

Assay [6] has as its target Atrial natriuretic peptide receptor 2 (Homo sapiens) (UniProt P20594). Briefly: Natriuretic polypeptide receptor (hNpr2) antagonism - Pilot subtype selectivity assay (AID 1347050; calls by dose curve). An outline of the steps:
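Pilot selectivity screen against hNpr2: HEK293 cGMP-sensor cells are treated with LOPAC1280 compounds, then with hNppC peptide at 1 nM final. The cGMP-driven luminescence change over 20 min at room temperature is the read-out.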

Assay [7] in a line: NS1 protein of Zika virus - qHTS assay to identify small molecule inhibitors in human HEK 293 cells (AID 1347053). Further: series mostly up to about 46 µM; nearly all actives have a fitted effect of over 55% in size. An outline of the steps: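 Inhibition of NS1 expression was scored in HEK 293 cells given compound 1 h ahead of MR766 virus (MOI = 0.5). Following 24 h at 37 C, two anti-NS1 antibodies generated a TR-FRET signal, scaled between uninfected and infected controls.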

Assay [8] has as its target T1, Tyrosine-protein phosphatase non-receptor type substrate 1 (Homo sapiens) + Leukocyte surface antigen CD47 (Homo sapiens) (UniProt P78324+Q08722). In words: CD47-SIRPalpha protein protein interaction - LANCE assay qHTS validation (AID 1347057; active means well fitted curve in the direction sought with a large enough effect in the signal ratio, with a control signal flat, not every such curve was filed as active; the % refers to the signal ratio; further: series mostly up to about 38 µM). An outline of the steps:
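First, His-tagged CD47 and Eu-labelled anti-His antibody met the compound for 30 min; next, site-specifically biotinylated SIRPalpha was added for 30 min; finally streptavidin-APC was added before reading the TR-FRET ratio.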
Background: In TR-FRET formats the signal depends on donor and acceptor labels being close together.

Assay [9] addresses T1, Tyrosine-protein phosphatase non-receptor type substrate 1 (Homo sapiens) + Leukocyte surface antigen CD47 (Homo sapiens). Briefly: CD47-SIRPalpha protein protein interaction - HTRF assay qHTS validation (AID 1347058; active means well fitted curve in the direction sought with a large enough effect in the signal ratio, not every such curve was filed as active; the % refers to the signal ratio;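 further: recombinant soluble extracellular CD47 with His tag and biotinylated SIRPalpha domains; series mostly up to about 38 µM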). An outline of the steps: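 TR-FRET read (Ch1/Ch2 ratio) of soluble extracellular CD47 and Avi-biotinylated SIRPalpha domains in PBS pH 7.4 with 0.05% IGEPAL; 7-point compound titration. Sequential 30 min room-temperature steps; non-biotinylated SIRPalpha as control inhibitor.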

Assay [10] shares this target. Briefly: CD47-SIRPalpha protein protein interaction - Alpha assay qHTS validation (AID 1347059).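 Further: bead proximity luminescence from CD47 binding SIRPalpha after compound preincubation with SIRPalpha.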 A digest of the protocol: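 Binding is measured by AlphaScreen proximity: Ni-NTA acceptor beads capture His-CD47, streptavidin donor beads capture biotin-SIRPalpha. Each of three additions (SIRPalpha with compound, CD47, beads) incubates 30 min at room temperature protected from light.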

In assay [11] the target is Parathyroid hormone/parathyroid hormone-related peptide receptor (Homo sapiens) (UniProt Q03431). In words: qHTS for PTHR1 Agonists: Optimization Screen against the NCGC LOPAC library (AID 1347079).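 Further: GloSensor cAMP luminescence in HEK-293 GP2 cells expressing human PTHR1 with IBMX.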 A digest of the protocol: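 Agonist readout: GloSensor cAMP luminescence, read after 15 min at room temperature. HEK-293-derived GP2 line carries PTHR1; compounds tested as a titration for 1 hr at 37C in presence of IBMX. M-PTH (1-15) served as control.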

Assay [12] is described as follows: qHTS of pediatric cancer cell lines to identify multiple opportunities for drug repurposing: Primary screen for TC32 cells (AID 1347089). Further: nearly all actives have a fitted effect of over 60% in size. An outline of the steps:
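Measured quantity: luminescence from CellTiter-Glo, reflecting metabolically active TC32 cells following 48 h of compound. Curves came straight from multi-point titrations, with 8 or 11 points in primary and 11 in confirmatory screening.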

Assay [13] deals with Atrial natriuretic peptide receptor 1 (Homo sapiens) (UniProt P16066). Briefly: Natriuretic polypeptide receptor (hNpr1) antagonism - Pilot screen (AID 1347049; calls by dose curve;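 further: agonist-evoked cGMP luminescence read 20 min after hNppA addition; series mostly up to about 58 µM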). A digest of the protocol: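 Readout is cGMP-driven firefly luciferase luminescence in HEK293 cells carrying hNpr1 and a PDE5-domain GloSensor, read before and 20 min after 0.1 nM hNppA stimulation. Cells had 2% substrate reagent for 2 h and test compound for 30 min.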

A short description of assay [14]: Identifying Small Molecule Inhibitors of Pancreatic Cancer Stem Cells (SN12C, Adherent) (AID 1259358).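 Further: cell survival measured after 48 h of compound exposure.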 Further: potency means the concentration at half of the fitted maximal effect. A digest of the protocol: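 Cytotoxicity read by CellTiter-Glo luminescence after 48 h compound exposure at 37C; percent activity scaled between DMSO-treated cells and cell-free wells. Spheroid formats used cells pre-formed 14 days in stem cell media on hydrogel.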

The nature of assay [15]: Identifying Small Molecule Inhibitors of Pancreatic Cancer Stem Cells (SN12C, Spheroid) (AID 1259360). To be noted: Potency: SN12C spheroid viability. A digest of the protocol: (§1)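 After a 4 h attachment period, compounds were pinned into wells and cultures held 48 h under standard incubator conditions. Viability was then measured as CellTiter-Glo luminescence following 10 min at room temperature.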

Assay [16] in a line: Identifying Small Molecule Inhibitors of Pancreatic Cancer Stem Cells (A2780, Spheroid) (AID 1259357).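 Further: compound exposure lasted 48 h before the ATP luminescence read.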 To be noted: Potency: A2780 spheroid viability. A digest of the protocol:
as §1

Unmarked numbers belong to inactive results. Records with an inconclusive call do not appear. Activity calls are given as the source filed them. Unless noted, the call rests on the fitted dose curve; in most records, active means well fitted curve in the direction sought with a large enough effect; inconclusive means small, poorly fitted or top-dose-only effect, or another doubt; inactive means no such curve, though single readings can be large; an effect the other way counts as inactive or inconclusive.

Parathyroid hormone/parathyroid hormone-related peptide receptor (Homo sapiens), sequence (Q03431 whole entry, looked up): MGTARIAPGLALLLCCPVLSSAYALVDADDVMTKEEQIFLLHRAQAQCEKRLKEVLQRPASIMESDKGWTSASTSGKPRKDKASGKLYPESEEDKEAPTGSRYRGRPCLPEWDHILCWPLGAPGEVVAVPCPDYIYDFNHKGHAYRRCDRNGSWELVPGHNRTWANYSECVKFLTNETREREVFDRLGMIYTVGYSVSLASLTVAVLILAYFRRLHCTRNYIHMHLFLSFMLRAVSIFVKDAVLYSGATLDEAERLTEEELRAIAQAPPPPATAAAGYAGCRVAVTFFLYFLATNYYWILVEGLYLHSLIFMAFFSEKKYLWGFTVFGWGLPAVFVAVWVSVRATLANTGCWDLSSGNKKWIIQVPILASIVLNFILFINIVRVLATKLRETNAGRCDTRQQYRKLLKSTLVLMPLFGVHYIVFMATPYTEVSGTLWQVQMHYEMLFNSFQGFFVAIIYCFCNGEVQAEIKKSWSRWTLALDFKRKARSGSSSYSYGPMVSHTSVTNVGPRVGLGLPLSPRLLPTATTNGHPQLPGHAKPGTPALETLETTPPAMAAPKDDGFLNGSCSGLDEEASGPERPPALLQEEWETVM
T1 sequence (P78324 whole entry, looked up): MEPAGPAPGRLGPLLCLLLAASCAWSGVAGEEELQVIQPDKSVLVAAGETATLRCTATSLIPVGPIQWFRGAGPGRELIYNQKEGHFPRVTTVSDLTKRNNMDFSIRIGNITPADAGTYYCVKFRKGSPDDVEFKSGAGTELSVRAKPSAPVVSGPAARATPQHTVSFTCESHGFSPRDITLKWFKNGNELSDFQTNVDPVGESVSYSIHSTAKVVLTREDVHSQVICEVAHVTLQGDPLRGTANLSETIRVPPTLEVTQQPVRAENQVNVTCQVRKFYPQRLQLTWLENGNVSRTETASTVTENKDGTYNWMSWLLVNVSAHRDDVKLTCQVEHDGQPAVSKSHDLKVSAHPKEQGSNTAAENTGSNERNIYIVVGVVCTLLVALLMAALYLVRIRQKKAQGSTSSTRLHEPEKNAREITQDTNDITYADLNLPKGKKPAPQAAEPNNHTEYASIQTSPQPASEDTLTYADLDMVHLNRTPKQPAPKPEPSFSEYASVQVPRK
T1 sequence (Q08722 whole entry, looked up): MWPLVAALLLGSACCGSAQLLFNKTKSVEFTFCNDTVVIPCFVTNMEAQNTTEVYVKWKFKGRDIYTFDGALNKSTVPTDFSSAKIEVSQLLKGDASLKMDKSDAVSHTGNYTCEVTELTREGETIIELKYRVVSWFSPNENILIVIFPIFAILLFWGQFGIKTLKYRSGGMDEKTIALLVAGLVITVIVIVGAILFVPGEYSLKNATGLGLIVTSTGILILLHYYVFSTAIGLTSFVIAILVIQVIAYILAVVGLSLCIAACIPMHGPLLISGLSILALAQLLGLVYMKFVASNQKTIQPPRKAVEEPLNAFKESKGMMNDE
Atrial natriuretic peptide receptor 1 (Homo sapiens), sequence (P16066 whole entry, looked up): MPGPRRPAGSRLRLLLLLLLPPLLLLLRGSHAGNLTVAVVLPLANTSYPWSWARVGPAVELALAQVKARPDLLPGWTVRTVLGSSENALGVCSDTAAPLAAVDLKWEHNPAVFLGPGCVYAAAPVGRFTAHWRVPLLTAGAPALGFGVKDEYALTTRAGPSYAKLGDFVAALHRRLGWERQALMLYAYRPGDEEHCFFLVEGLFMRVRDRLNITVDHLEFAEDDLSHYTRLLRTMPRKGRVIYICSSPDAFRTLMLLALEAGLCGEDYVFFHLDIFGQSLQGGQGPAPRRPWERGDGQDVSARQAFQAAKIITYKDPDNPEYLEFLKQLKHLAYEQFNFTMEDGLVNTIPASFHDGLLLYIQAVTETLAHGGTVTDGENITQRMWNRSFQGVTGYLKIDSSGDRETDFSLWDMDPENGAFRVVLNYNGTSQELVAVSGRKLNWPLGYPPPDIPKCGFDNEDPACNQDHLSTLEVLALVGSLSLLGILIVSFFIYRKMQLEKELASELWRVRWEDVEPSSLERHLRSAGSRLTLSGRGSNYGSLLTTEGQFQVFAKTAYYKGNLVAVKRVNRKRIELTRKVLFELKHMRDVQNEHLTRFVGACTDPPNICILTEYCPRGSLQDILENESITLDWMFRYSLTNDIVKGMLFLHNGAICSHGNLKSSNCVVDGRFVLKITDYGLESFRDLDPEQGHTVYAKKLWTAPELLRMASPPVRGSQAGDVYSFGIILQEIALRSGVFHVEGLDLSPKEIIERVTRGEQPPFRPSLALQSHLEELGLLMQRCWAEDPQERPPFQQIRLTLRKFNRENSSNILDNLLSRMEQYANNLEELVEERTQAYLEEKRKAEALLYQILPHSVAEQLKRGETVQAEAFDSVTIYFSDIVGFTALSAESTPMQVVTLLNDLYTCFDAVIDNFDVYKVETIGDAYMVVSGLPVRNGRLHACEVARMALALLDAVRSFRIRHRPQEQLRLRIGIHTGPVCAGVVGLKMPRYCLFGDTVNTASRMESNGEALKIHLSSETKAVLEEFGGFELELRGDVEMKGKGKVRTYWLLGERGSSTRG
Atrial natriuretic peptide receptor 2 (Homo sapiens), sequence (P20594 whole entry, looked up): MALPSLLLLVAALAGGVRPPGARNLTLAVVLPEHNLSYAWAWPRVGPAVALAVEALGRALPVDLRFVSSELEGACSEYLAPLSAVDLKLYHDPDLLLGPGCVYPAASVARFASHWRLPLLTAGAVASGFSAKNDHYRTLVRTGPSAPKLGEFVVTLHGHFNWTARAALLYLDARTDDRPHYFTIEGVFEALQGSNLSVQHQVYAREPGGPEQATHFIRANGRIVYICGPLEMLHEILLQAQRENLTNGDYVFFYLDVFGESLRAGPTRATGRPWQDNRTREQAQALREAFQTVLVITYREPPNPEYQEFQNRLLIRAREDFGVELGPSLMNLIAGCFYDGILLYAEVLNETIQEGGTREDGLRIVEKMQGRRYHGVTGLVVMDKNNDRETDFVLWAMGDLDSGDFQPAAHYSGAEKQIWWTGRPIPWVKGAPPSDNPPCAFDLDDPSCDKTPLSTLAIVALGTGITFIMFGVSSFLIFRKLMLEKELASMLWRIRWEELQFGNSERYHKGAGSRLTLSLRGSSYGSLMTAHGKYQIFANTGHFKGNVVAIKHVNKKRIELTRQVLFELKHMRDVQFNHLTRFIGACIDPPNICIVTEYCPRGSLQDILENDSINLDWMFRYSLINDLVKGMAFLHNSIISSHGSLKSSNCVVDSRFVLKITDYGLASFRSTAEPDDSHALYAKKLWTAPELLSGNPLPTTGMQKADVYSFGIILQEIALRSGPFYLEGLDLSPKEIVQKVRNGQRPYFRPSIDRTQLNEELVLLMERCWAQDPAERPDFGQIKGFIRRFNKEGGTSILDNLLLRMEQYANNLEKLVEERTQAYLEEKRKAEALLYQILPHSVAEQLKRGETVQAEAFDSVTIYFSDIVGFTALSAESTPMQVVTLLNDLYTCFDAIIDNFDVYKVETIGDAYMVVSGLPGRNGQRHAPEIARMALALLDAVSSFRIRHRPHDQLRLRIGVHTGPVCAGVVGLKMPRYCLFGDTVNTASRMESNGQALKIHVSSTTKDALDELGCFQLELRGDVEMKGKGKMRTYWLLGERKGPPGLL

For the compound `c1ccc([C@H]2CN3CCSC3=N2)cc1`, the Potency entry in [1], in assay [2], in assay [4], in assay [6], in [7] and in assay [12] was “inactive” throughout. Also, the compound was called inactive in assay [3], in assay [5], in assay [8], in [9], in [10] and in assay [11].

On to `CNC[C@H](O)c1cccc(O)c1`, for which the Potency result in [1], in [2], in [4], in [6], in [7] and in assay [12] was “inactive” in each case. For the same compound, the result in assay [3], in assay [5], in assay [13], in assay [9], in assay [10] and in assay [11] was inactive.

As for `Cc1[nH]c(=O)c(C#N)cc1-c1ccc2nccn2c1`, the Potency entry in assay [1], in [2], in assay [14], in assay [15], in assay [4] and in assay [6] was “inactive” throughout. In addition, the Potency result in assay [7] and in [12] was “inactive” in each case. Besides, the compound was called inactive in assay [3], in assay [5], in assay [13], in [8], in assay [9] and in assay [10]. Further, the compound was classed as inactive in assay [11].

As for `NCCc1ccc(O)c(O)c1`, in [1], the Potency is 1.66 µM (active). In addition, the Potency entry in [2], in assay [4], in assay [6] and in assay [7] was “inactive” each time. For the same compound, the call in [3], in [5], in assay [13], in assay [9], in [10] and in [11] was inactive.

For the compound `OC(CCN1CCCCC1)(c1ccccc1)C1CC2C=CC1C2` (stereo not drawn), the Potency result in assay [1], in assay [2], in [4], in assay [6] and in assay [7] was “inactive” each time. Besides, the compound was classed as inactive in assay [3], in [5], in [13], in assay [9], in [10] and in assay [11].

For `CCCC(CCC)C(=O)O`, the Potency result in assay [1], in [2], in assay [4], in [6], in [7] and in assay [12] was “inactive” throughout. For the same compound, the compound was classed as inactive in assay [3], in [5], in assay [13], in assay [9], in [10] and in [11].

For `Nc1nc2[nH]cc(CCc3ccc(C(=O)N[C@@H](CCC(=O)O)C(=O)O)cc3)c2c(=O)[nH]1`, the Potency in assay [1] is 0.662 µM (active); in [14], 662 nM (active). Further, the Potency result in assay [2], in [16], in [15] and in assay [7] was “inactive” throughout. Also, the compound was classed as inactive in assay [3].

Regarding `CC(C)(C)NCC(O)c1ccc(O)c(CO)c1` (stereo not drawn), the Potency result in [1], in assay [2], in [4], in [6], in assay [7] and in assay [12] was “inactive” throughout. Moreover, the compound was classed as inactive in assay [3], in assay [5], in [13], in assay [9], in assay [10] and in assay [11].

With `O=c1[nH]cnc2[nH]ncc12`, the Potency entry in assay [1], in assay [2], in [4], in [6] and in assay [7] was “inactive” throughout. The result in assay [3], in [5], in assay [13], in [9], in assay [10] and in [11] was inactive.

For the origin of these results see PubChem BioAssay (NCATS).
